This passage reports Potency and max activation results from PubChem BioAssay (Tox21).

Values without a mark were called inactive. Results filed as inconclusive are left out. The source made the active and inactive calls. Calls follow the shape of the dose curve; as a rule, active = well fitted curve in the direction sought with a large enough effect in the repeat runs; inconclusive = weak or mixed curves; inactive = no such curve, though single readings can be large; an effect the other way counts as inactive or inconclusive.

A short description of assay [1]: Human pregnane X receptor (PXR) small molecule agonists, qHTS cell viability counter screen (AID 1346977). Also: nearly all actives have a fitted effect of over 50% in size. Also: potency is read from the fitted curve at half-maximal effect. An outline of the steps:
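Fluorescence read-out (CellTiter-Fluor) of viability in PXR-Luc HepG2 cells, multiplexed with the luciferase agonist read. Compounds in DMSO added after 5hr plating; 24hr total exposure at 37C, 5% CO2.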

A short description of assay [2]: Caspase-3/7 induction in HepG2 cells by small molecules, qHTS assay (AID 1346978). Also: % is scaled to controls: 0 for no effect and ±100 for the full control effect; nearly all actives have a fitted effect of over 15% in size. The method, boiled down: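 Wild-type HepG2 cells, 2,000/well, settled 5 hr at 37 C and 5% CO2, then compound-treated for 17 hr; caspase-3/7 activity read by luminescent Caspase-Glo 3/7 after 30 min at room temperature.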
In general terms: In qHTS, concentration-response curves come from the screen itself.

Assay [3] is described as follows: Caspase-3/7 induction in CHO-K1 cells by small molecules, qHTS assay (AID 1346980). Also: % is scaled to controls: 0 for no effect and ±100 for the full control effect; nearly all actives have a fitted effect of over 15% in size. The method, boiled down: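 Wild-type CHO-K1 cells exposed to compounds for 17hr at 37 C, 5% CO2. Caspase-3/7 activity then measured by Caspase-Glo 3/7 luminescence after 30min at room temperature.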
The target in assay [4] is Nuclear receptor subfamily 1 group I member 2 (Rattus norvegicus) (UniProt Q9R1A7). Nature of the assay: Rat pregnane X receptor (rPXR) activation by small molecules, qHTS assay (AID 1346983). Also: nearly all actives have a fitted effect of over 20% in size. Also: potency is read from the fitted curve at half-maximal effect. As to max activation: % is scaled to controls: 0 for no effect and ±100 for the full control effect. The note with it: rPXR luciferase reporter cells, One-Glo luminescence, 24 h; max activation: stronger effect = higher value. The method, boiled down: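 Cell-based rPXR activation assay: rPXR cells, 2,000 per well, rested 5hr at 37 C, then exposed to compounds in DMSO for 24 hr at 37 C. Luciferase activity read by One-Glo luminescence after 30 min at room temperature.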

Assay [5] deals with Nuclear receptor subfamily 1 group I member 2 (Homo sapiens) (UniProt O75469). The assay can be described thus: CYP3A4 induction through human pregnane X receptor (PXR) by small molecules, qHTS assay (AID 1346984). Also: nearly all actives have a fitted effect of over 40% in size. Also: potency is read from the fitted curve at half-maximal effect. As to activation: % is scaled to controls: 0 for no effect and ±100 for the full control effect. The method, boiled down:
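Luminescence readout: luciferase signal after One-Glo (30 min, room temperature), following 3 h at 37C with 3uM final Luciferin-IPA P450 substrate. Cells were DPX-2 (HepG2, PXR/CYP3A4-luc co-transfected) dosed for 24 h.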

Assay [6] shares this target. Nature of the assay: Human pregnane X receptor (PXR) activation by small molecules, qHTS assay (AID 1346985). Also: nearly all actives have a fitted effect of over 40% in size. Also: potency is read from the fitted curve at half-maximal effect. As to activation: % is scaled to controls: 0 for no effect and ±100 for the full control effect. An outline of the steps: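 DPX-2 cells (HepG2 co-transfected with a PXR response element and a CYP3A4-promoter luciferase construct) were seeded at 2,000 per well, rested 5 hr at 37C, then exposed to DMSO-dissolved compounds for 24 hr. Activation was read as luciferase luminescence.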

Assay [7] addresses Cytochrome P450 2D6 (Homo sapiens) (UniProt P10635). The assay can be described thus: Cytochrome P450 Family 2 Subfamily D Member 6 (CYP2D6) small molecule antagonists: luciferase reporter qHTS assay (AID 1671196). Also: potency is read from the fitted curve at half-maximal effect; nearly all actives have a fitted effect of over 50% in size. The method, boiled down: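 Read-out is luminescence from luciferin formed by CYP2D6 turnover of a proluciferin substrate, recorded as relative luminescence units. Reactions ran 1 h at room temperature after NADPH regeneration solution was added.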

The target in assay [8] is Cytochrome P450 2C9 (Homo sapiens) (UniProt P11712). The assay can be described thus: Cytochrome P450 Family 2 Subfamily C Member 9 (CYP2C9) small molecule antagonists: luciferase reporter qHTS assay (AID 1671198). Also: nearly all actives have a fitted effect of over 50% in size. Also: potency is read from the fitted curve at half-maximal effect. An outline of the steps:
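P450-Glo proluciferin substrate with CYP2C9 enzyme; 10 min RT preincubation, then NADPH regeneration 1 h at 37C; luciferin detection reagent 20 min RT, luminescence in relative luminescence units.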
(In general: Reporter assays use an easily measured gene product as a stand-in for the process of interest.)

For assay [9], the target named is Cytochrome P450 1A2 (Homo sapiens) (UniProt P05177). The assay can be described thus: Cytochrome P450 Family 1 Subfamily A Member 2 (CYP1A2) small molecule antagonists: luciferase reporter qHTS assay (AID 1671199). Also: nearly all actives have a fitted effect of over 50% in size. Also: potency is read from the fitted curve at half-maximal effect. The method, boiled down:
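P450-Glo CYP1A2, 1536-well qHTS: enzyme/proluciferin substrate + cpd (DMSO), 10 min RT; NADPH regen, 1 h RT; detection reagent, 20 min; luminescence, RLU.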

The target of assay [10] is Nuclear receptor subfamily 1 group I member 2 (Homo sapiens) (UniProt O75469). Nature of the assay: Human pregnane X receptor (PXR) small molecule agonists, qHTS assay (AID 1346982). Also: nearly all actives have a fitted effect of over 35% in size. Also: potency is read from the fitted curve at half-maximal effect. As to activation: % is scaled to controls: 0 for no effect and ±100 for the full control effect. The method, boiled down:
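Luciferase signal from ONE-Glo (30 min, room temperature) measured activation of hPXR-driven CYP3A4 reporter expression in PXR-Luc HepG2 cells treated with compounds for 24 hr at 37 C.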

Assay [11] concerns the target Cytochrome P450 2C19 (Homo sapiens) (UniProt P33261). The assay can be described thus: Cytochrome P450 Family 2 Subfamily C Member 19 (CYP2C19) small molecule antagonists: luciferase reporter qHTS assay (AID 1671197). Also: series mostly up to about 120 µM; % is scaled to controls: 0 for no effect and ±100 for the full control effect; nearly all actives have a fitted effect of over 65% in size. An outline of the steps:
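First, compounds are pinned into enzyme-substrate mix and held 10 min at room temperature. Second, NADPH regeneration solution is added and plates incubate 1 h at 37C. Third, detection reagent is added and luminescence read after 20 min.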

For assay [12], the target named is Voltage-gated inwardly rectifying potassium channel KCNH2 (Homo sapiens) (UniProt Q12809). The assay can be described thus: Human Ether-a-go-go-Related Gene (hERG) channel small molecule antagonists: fluorescence cell-based qHTS assay (AID 1671200). Also: nearly all actives have a fitted effect of over 50% in size. Also: potency is read from the fitted curve at half-maximal effect. An outline of the steps:
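Read-out: thallium influx as a surrogate for potassium, tracked as fluorescence (480 nm ex/540 nm em) every second for 2 min after Stimulus Buffer addition in dye-loaded hERG-U2OS cells.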

Assay [13] concerns the target Cytochrome P450 3A4 (Homo sapiens) (UniProt P08684). The assay can be described thus: Cytochrome P450 Family 3 Subfamily A Member 4 (CYP3A4) small molecule antagonists: luciferase reporter qHTS assay (AID 1671201). The method, boiled down: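 Luminescent readout (RLU) proportional to CYP3A4 activity, from luciferin generated off a proluciferin substrate. Enzyme–substrate mix plus compound 10 min at room temp, NADPH regeneration 1 h, detection reagent 20 min.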

The nature of assay [14]: Caspase-3/7 induction in HepG2 cells by small molecules, qHTS cell viability counter screen (AID 1346981). Also: series mostly up to about 92 µM; % is scaled to controls: 0 for no effect and ±100 for the full control effect; nearly all actives have a fitted effect of over 30% in size. An outline of the steps:
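HepG2, WT, 2,000 cells/well; 5 hr pre-incubation 37 C/5% CO2; compound pin-transferred from DMSO; 16 hr exposure; CellTiter-Fluor, 1 hr; fluorescence read.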

Assay [15] in a line: Caspase-3/7 induction in CHO-K1 cells by small molecules, qHTS cell viability counter screen (AID 1346979). Also: % is scaled to controls: 0 for no effect and ±100 for the full control effect; nearly all actives have a fitted effect of over 35% in size. The method, boiled down: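 CHO-K1 wt, 1,500 cells/well; 5hr pre-incubation 37C/5% CO2; compound pin transfer (DMSO); 16hr exposure; CellTiter-Fluor added, 1hr, fluorescence read.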

Chain of Nuclear receptor subfamily 1 group I member 2 (Rattus norvegicus) (Q9R1A7 whole entry, looked up): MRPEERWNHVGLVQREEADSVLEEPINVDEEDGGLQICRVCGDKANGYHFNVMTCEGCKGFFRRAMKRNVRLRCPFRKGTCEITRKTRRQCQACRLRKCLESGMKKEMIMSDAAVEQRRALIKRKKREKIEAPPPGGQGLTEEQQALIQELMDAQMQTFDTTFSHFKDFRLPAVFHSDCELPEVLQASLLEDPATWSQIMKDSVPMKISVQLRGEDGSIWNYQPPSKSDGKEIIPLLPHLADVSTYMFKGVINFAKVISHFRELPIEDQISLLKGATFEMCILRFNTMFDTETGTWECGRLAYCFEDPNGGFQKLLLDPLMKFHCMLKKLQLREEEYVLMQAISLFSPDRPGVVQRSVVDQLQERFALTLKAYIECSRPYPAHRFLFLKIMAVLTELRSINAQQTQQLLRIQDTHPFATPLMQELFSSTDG
Chain of Voltage-gated inwardly rectifying potassium channel KCNH2 (Homo sapiens) (Q12809 whole entry, looked up): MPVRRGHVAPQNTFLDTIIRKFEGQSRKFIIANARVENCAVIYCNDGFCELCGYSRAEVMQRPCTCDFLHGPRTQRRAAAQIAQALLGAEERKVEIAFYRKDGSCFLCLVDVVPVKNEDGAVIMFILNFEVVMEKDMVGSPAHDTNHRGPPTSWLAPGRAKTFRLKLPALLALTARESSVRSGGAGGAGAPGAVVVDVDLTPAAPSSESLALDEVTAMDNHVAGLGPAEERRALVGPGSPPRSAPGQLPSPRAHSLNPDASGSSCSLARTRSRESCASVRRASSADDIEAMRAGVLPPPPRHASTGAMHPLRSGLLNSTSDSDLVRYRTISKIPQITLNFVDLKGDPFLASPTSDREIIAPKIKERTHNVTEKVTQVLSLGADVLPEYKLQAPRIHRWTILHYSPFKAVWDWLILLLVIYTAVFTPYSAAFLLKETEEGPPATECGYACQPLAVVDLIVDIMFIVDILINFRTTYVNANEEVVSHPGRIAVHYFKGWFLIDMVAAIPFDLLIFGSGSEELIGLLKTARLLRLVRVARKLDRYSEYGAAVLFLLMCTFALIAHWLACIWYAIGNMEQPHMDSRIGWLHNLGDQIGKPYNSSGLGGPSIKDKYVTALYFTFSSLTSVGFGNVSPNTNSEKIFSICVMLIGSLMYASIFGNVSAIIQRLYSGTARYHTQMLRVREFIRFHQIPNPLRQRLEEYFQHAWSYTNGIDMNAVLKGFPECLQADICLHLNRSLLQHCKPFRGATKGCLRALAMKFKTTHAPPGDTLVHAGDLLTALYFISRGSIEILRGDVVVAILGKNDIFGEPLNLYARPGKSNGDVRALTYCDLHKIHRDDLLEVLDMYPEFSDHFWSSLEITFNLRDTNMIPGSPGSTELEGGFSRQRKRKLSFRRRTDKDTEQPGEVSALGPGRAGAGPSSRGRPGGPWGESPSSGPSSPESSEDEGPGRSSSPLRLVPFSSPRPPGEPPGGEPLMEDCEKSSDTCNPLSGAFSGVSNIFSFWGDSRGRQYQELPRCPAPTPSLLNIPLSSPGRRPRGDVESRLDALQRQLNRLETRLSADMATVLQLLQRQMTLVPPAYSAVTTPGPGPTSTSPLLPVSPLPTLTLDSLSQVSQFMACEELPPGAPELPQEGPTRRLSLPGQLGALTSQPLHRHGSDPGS
Chain of Cytochrome P450 3A4 (Homo sapiens) (P08684 whole entry, looked up): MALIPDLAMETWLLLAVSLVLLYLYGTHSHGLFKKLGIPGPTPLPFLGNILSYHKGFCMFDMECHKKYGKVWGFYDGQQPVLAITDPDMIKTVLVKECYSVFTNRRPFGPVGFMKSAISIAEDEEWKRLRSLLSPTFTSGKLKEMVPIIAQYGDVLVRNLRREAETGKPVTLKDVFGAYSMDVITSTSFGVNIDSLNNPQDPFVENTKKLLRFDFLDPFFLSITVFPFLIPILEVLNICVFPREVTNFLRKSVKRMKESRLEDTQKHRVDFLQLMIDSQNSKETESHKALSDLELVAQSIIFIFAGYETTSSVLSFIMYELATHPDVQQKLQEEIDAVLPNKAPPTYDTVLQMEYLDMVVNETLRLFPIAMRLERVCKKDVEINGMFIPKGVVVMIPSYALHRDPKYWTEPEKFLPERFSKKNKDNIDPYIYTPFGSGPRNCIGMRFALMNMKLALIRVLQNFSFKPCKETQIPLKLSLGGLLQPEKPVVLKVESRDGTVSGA
Chain of Cytochrome P450 2D6 (Homo sapiens) (P10635 whole entry, looked up): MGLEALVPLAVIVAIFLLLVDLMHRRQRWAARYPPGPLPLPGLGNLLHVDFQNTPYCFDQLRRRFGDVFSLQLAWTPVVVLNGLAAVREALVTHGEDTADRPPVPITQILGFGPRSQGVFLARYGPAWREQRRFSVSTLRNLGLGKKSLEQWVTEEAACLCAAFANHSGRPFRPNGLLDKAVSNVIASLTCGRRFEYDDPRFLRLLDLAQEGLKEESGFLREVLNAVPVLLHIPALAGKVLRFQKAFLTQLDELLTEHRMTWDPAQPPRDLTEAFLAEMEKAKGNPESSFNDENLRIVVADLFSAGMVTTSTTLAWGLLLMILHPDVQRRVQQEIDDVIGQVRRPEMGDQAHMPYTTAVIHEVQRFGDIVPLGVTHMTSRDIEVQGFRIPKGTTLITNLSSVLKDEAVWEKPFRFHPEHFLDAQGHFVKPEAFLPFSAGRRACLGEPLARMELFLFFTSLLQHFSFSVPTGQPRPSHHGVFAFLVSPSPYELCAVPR
Chain of Cytochrome P450 1A2 (Homo sapiens) (P05177 whole entry, looked up): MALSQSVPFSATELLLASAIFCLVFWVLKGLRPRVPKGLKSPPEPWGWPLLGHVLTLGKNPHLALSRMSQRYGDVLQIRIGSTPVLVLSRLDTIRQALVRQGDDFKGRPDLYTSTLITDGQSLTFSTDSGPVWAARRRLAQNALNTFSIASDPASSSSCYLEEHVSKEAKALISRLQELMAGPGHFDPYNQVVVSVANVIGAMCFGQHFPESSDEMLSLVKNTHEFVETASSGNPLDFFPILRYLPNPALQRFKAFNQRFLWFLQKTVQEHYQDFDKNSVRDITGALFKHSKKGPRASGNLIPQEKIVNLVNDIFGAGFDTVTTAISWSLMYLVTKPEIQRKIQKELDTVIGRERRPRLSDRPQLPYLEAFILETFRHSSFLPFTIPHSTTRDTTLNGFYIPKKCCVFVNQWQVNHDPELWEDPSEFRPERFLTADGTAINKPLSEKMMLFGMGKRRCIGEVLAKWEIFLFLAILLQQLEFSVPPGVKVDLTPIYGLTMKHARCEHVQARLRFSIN
Chain of Cytochrome P450 2C19 (Homo sapiens) (P33261 whole entry, looked up): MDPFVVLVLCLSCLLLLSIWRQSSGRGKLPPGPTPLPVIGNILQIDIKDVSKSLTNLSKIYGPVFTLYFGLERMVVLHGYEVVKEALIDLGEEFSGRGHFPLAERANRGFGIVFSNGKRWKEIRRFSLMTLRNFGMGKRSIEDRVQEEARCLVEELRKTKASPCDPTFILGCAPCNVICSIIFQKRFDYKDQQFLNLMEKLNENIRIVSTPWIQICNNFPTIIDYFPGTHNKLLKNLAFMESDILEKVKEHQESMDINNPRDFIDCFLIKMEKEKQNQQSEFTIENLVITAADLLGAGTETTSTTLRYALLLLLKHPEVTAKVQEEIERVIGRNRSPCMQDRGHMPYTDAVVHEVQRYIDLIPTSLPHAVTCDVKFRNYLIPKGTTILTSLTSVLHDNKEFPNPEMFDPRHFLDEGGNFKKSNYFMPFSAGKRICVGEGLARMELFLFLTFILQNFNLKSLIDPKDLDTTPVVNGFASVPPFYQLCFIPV
Chain of Cytochrome P450 2C9 (Homo sapiens) (P11712 whole entry, looked up): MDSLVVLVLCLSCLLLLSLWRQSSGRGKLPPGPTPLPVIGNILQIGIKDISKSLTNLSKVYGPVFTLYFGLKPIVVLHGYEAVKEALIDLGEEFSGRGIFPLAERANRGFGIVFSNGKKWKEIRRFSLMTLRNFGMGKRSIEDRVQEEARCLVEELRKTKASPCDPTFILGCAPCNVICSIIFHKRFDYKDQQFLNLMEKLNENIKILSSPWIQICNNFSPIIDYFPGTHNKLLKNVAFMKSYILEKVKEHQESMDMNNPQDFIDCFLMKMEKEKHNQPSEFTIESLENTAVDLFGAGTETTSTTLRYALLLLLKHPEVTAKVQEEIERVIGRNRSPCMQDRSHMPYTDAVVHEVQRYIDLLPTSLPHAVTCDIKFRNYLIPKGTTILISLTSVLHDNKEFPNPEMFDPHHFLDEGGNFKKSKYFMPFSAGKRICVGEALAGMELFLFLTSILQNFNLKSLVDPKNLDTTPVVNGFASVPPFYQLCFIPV
Chain of Nuclear receptor subfamily 1 group I member 2 (Homo sapiens) (O75469 whole entry, looked up): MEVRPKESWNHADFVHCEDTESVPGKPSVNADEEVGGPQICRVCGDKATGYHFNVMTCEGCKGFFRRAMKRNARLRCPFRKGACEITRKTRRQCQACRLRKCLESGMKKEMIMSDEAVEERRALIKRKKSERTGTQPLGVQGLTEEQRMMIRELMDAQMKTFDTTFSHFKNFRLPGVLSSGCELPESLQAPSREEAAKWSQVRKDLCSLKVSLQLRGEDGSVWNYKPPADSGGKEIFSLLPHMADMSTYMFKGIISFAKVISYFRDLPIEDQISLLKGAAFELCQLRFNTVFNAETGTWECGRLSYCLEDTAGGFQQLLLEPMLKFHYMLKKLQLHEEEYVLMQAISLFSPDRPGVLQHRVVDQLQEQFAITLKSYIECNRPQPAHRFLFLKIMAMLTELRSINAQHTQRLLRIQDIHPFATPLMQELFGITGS

`CCCOC(C(=O)OC1CCN(C)CC1)(c1ccccc1)c1ccccc1`: the Potency in [1] was 23.7 µM (active); in assay [4], 15.8 µM (active); in [5] it was 28.2 µM (active); in [6] it was 14.1 µM (active); in assay [7], 7.76 µM (active). For the same molecule, the Potency result in [2], in [3], in assay [8] and in assay [9] was “inactive” each time.

With `OC(CN1CCC(Cc2ccc(F)cc2)CC1)c1ccc(Cl)cc1` (configuration not stated), the Potency in [1] was 29.8 µM (active); in [7] it was 0.138 µM (active); in assay [12], 0.0849 µM (active). The Potency result in assay [2], in [10], in assay [6], in [11], in assay [8] and in assay [9] was “inactive” in each case. Further, the Potency result in [13] was “inactive”. The max activation in assay [4] is -1.2%.

Turning to `O=C(c1ccc(F)cc1)C1CCN(CCn2c(=S)[nH]c3ccccc3c2=O)CC1`, the Potency entry in [1], in assay [2], in assay [3] and in assay [14] was “inactive” throughout. Moreover, the max activation in [4] was 1.09%. Further, the Potency in [7] was 4.36 µM (active); in assay [12], 0.601 µM (active).

Consider `CCOC(=O)C1=C[C@]2(CC)CCCN3CCc4c(n1c1ccccc41)[C@@H]32`, for which the Potency in [1] is 26.6 µM (active); in assay [7], 2.75 µM (active); in [12], 0.151 µM (active). For the same molecule, the Potency entry in assay [2], in assay [3], in [14], in assay [11] and in assay [9] was “inactive” each time.

Turning to `O=C(Nc1ccccc1)c1ccccc1O`, the Potency result in [2], in [3], in assay [12] and in [13] was “inactive” in each case. Further, the Potency in assay [10] is 6.86 µM (active); in assay [7], 35.6 µM (active); in assay [8], 31.7 µM (active); in [9], 5.03 µM (active).

For the molecule `O=C(Cl)c1cc(C(=O)Cl)cc(C(=O)Cl)c1`, the Potency entry in assay [2], in assay [14] and in [11] was “inactive” in each case. The figures for the Potency in assay [10], in assay [8] and in assay [9] were 54.5 µM (active), 28.3 µM (active) and 39.9 µM (active), respectively.

For `CCCCC`, the Potency result in [2], in assay [15], in assay [3], in assay [5], in assay [6] and in [11] was “inactive” in each case. Moreover, the Potency result in assay [8], in assay [12] and in assay [13] was “inactive” in each case. Also, in assay [4], the max activation is -1.52%. In assay [9], the Potency is 78.4 µM (active).

Take `CN(C)CCN(Cc1ccccc1)c1ccccn1`: the Potency entry in assay [2], in assay [15], in assay [3], in assay [5], in assay [6] and in assay [8] was “inactive” in each case. The Potency entry in [13] was “inactive”. The Potency is 6.68 µM (active) in assay [10], 0.219 µM (active) in assay [7] and 9.52 µM (active) in assay [12]. Besides, the max activation in assay [4] was 2.98%.

As to `CC(=O)c1ccc2c(c1)N(CCCN(C)C)c1ccccc1S2`, the Potency result in assay [2], in assay [3], in assay [10], in [5], in [6] and in assay [8] was “inactive” each time. Further, the Potency entry in [13] is “inactive”. Also, the max activation in assay [4] was -2.15%. Also, the Potency in [7] was 1.95 µM (active); in [9], 11 µM (active).

For the molecule `CN(C)CCN(Cc1ccc(Cl)cc1)c1ccccn1`, the Potency entry in assay [2], in [3], in assay [14] and in assay [13] was “inactive” throughout. Further, the values for the Potency in assay [7] and in assay [12] were 0.275 µM (active) and 2.39 µM (active), respectively.
